Test results: PubChem BioAssay AID2061319 (National Center for Advancing Translational Sciences (NCATS), 2025)
Results filed as inconclusive are left out. Unmarked numbers belong to inactive results. Calls of active or inactive are those of the source. The call rests on the fitted dose curve; in most records, active means well fitted inhibition curve with a large enough effect; inconclusive means small, poorly fitted or top-dose-only effect; inactive means flat fitted curve, though single readings scatter. Square brackets hold non-standard residues; d marks the D form. Peptide text beside a SMILES is read from it. * marks the point of attachment. Dolaproine = CO[C@@H]([C@@H]1CCCN1)[C@@H](C)C(=O)O; Dil = CC[C@H](C)[C@H](NC)[C@@H](CC(=O)O)OC; X1 = C[C@@H](N*)[C@@H](O)c1ccccc1; NMeV = CN[C@H](C(=O)O)C(C)C

Assay: Identification of antibody-drug conjugate (ADC) payloads which are substrates of ATP-binding cassette drug efflux transporters: ABCG2-H460-MX20 cell line with Ko143
Details: H460-MX20 (ABCG2) + Ko143, CellTiter-Glo viability, 48 h; series mostly up to 28.7 µM; activity change, negative = cytotoxicity: at the top concentration
From the text: Antibody-drug conjugates (ADCs) feature an antibody recognizing a specific protein joined to a potent toxic payload. Numerous antibody-drug conjugates have received FDA approval; however, clinical resistance arises. Resistance mechanisms include decreased expression or mutation of the antibody target, impaired payload release, or increased expression of ATP-binding cassette (ABC) efflux transporters associated with multidrug resistance. We therefore sought to characterize the interaction of ABC multidrug transporters with ADC payloads. We performed a high-throughput screen with 27 common ADC payloads using cells lines expressing ABC transporters P-glycoprotein (P-gp, encoded by ABCB1) or ABCG2 (encoded by ABCG2). Confirmatory assays were also performed using cells transfected to express P-gp, ABCG2, or MRP1 (encoded by ABCC1). Several commonly used ADC payloads were substrates of P-gp, including calicheamicin gamma1, monomethyl auristatin E, DM1, and DM4. All the pyrrolobenzodiazepines tested - SJG136, SGD-1882, SG2057, and SG3199 - were substrates of P-gp, ABCG2, and MRP1. […] These findings highlight the risk of transporter-mediated resistance with certain ADC payloads and underscore the importance of selecting payloads that evade ABC transporter recognition in future ADC development.
HEK-293 cells were transfected with empty vector (pcDNA) or vector containing the human ABCB1 (MDR-19), ABCG2 (R-5), or ABCC1 gene (MRP1) and were maintained in EMEM with 2 mg/mL G418 added to maintain transporter expression. The HeLa derivative KB-3-1 and the P-gp overexpressing KB-8-5-11 subline were maintained in DMEM; KB-8-5-11 additionally received 100 ng/mL colchicine. H460 parental cells were obtained from the Division of Cancer Treatment and Diagnosis Tumor Repository, National Cancer Institute at Frederick, MD and were cultured in RPMI. The ABCG2 expressing subline H460 MX20 was generated by selecting H460 cells in 20 nM mitoxantrone. Media in all cases was supplemented with 10% FBS and 1% penicillin-streptomycin. We explored 27 common ADC payloads, in two orthogonal, paired cell line sets-a drug selected and transfected set for each transporter--to identify substrates of the ABC transporters P-gp and ABCG2. Compounds were sourced from Levena Biopharma (San Diego, CA), Selleck Chem (Houston, TX), ChemieTek (Indianapolis, IN), or Microsource Discovery Systems (Gaylordsville, CT). Screening was performed as previously described. Briefly, cells were plated at a density of 500 cells/well in 1536 well plates with compounds added using a 1536-head pin tool (Kalypsys, San Diego CA). Cells were incubated with cytotoxic drugs and processed with CellTiter Glo reagent (Promega, Madison, WI) to determine viability after 48 hours. P-gp substrates were identified by comparing compound activity between paired sets of low-expressing (sensitive) and over-expressing (resistant) cell lines.

| SMILES | Potency | activity change, negative = cytotoxicity |
| --- | --- | --- |
| CC[C@@]1(O)C(=O)OCc2c1cc1n(c2=O)Cc2cc3ccccc3nc2-1 | 238 nM (active) | – |
| CC[C@H](C)[C@@H]([C@@H](CC(=O)N1CCC[C@H]1[C@H](OC)[C@@H](C)C(=O)N[C@H](C)[C@@H](O)c1ccccc1)OC)N(C)C(=O)[C@@H](NC(=O)[C@@H](NC)C(C)C)C(C)C (H-[NMeV]V[Dil][Dolaproine]-X1) | – | -30.4% |
| CC[C@H](C)[C@@H]1NC(=O)CNC(=O)[C@H]2Cc3c([nH]c4cc(O)ccc34)S(=O)C[C@H](NC(=O)CNC1=O)C(=O)N[C@@H](CC(N)=O)C(=O)N1C[C@H](O)C[C@H]1C(=O)N[C@@H]([C@@H](C)[C@@H](O)CO)C(=O)N2 (stereo partly drawn) | 533 nM (active) | – |
| COc1cccc2c1C(=O)c1c(O)c3c(c(O)c1C2=O)C[C@@](O)(C(=O)CO)CC3OC1CC(N2CCOC(OC)C2)C(O)C(C)O1 (stereo partly drawn) | 9.5 nM (active) | – |
| COc1cc2cc(C(=O)N3C[C@@H](CCl)c4c3cc(O)c3ccccc43)[nH]c2c(OC)c1OC | 1.9 nM (active) | – |
| CC[C@H](C)[C@@H]([C@@H](CC(=O)N1CCC[C@H]1[C@H](OC)[C@@H](C)C(=O)N[C@H](C)[C@@H](O)c1ccccc1)OC)N(C)C(=O)[C@@H](NC(=O)[C@H](C(C)C)N(C)C)C(C)C | 6710 nM (active) | – |
| CC[C@H](C)[C@H](NC(=O)[C@H]1CCCCN1C)C(=O)N(C)[C@H](C[C@@H](OC(C)=O)c1nc(C(=O)O)cs1)C(C)C | – | -27.7% |
| CC[C@H](C)[C@H](NC(=O)[C@H]1CCCCN1C)C(=O)N(C)[C@H](C[C@@H](OC(C)=O)c1nc(C(=O)N[C@@H](Cc2ccccc2)C[C@H](C)C(=O)O)cs1)C(C)C | – | -26% |
